Test results reported in the supplement of paper PMC11417369.
± gives the standard deviation of the averaged measurements. In all, about 25,000 sequences were measured (“ln(normalized median fluorescence intensity)”: median about 10, highest 2% from about 12 on). This is one part of a sample in which the highest values are shown more often than they occur.

System: PfAP2-G AP2 domain (GST-tagged)
Experiment: gcPBM binding intensity (ln(normalized median fluorescence intensity)); higher = stronger DNA binding
How it was run: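 The highest Masliner-normalised natural-log median intensity across replicate spots of either probe orientation is reported as binding intensity. GST-tagged P. falciparum DNA-binding domains expressed in E. coli were applied for 1 h to an Agilent 4 × 180k array of primer-extended double-stranded 36-bp intergenic genomic probes plus negative controls, and bound protein was detected with Alexa488 anti-GST antibody and scanned at 488 nm.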

Row | Sequence | gcPBM binding intensity (ln)
1 | AAAAAAAAATTAAACATACACACGTTACTATTTTTA [CACACA_site1687] | 9.64 ± 0.26
2 | CGCATGTATTTTGTGTGTACTAATTATAATCAACTT [XGTACX_site4709] | 11.4 ± 0.83
3 | TATATTTATTCCTGTTGTACTTTATATTATTTTTTT [XGTACX_site1415] | 11.3 ± 0.6
4 | AGAATAAGAATTATTAGTACTTATAAATATTATATT [XGTACX_site7228] | 10.9 ± 0.58
5 | TAATGCATTTTCGCATGTACATATTTCTCTTTATAT [XGTACX_site8915] | 11.1 ± 0.71
6 | AATATTTTTAATTAATGTACATATTTATTATATAAA [XGTACX_site5112] | 11.2 ± 0.76
7 | AAAGAATAATTAAATACACACATATTACAGTAAAAA [CACACA_site2450] | 10.03 ± 0.092
8 | TACACAGACGGACACACACACACACTAGAAAAAAAA [CACACA_site4435] | 11.7 ± 1.2
9 | TTTTTTTTTTTAAATTGTACTTATTTTATATTATAT [XGTACX_site1077] | 11.4 ± 0.9
10 | TAAAATAATAAACAGAAGAAATCATTCATATAAAAA [XGTACX_negctrl_site502] | 9.635 ± 0.035
11 | TTTTTTTTTTTTTTTTGTACTTATAAAAAATTTTTT [XGTACX_site1249] | 11.1 ± 0.88
12 | ATTAGGCATATTTTCTGTACACAATAATAAAAAAAA [XGTACX_site3957] | 11.6 ± 0.91
13 | AACTTCTTTTTTATAACACACAAAATATAAATACAA [CACACA_site4313] | 10.2 ± 0.43
14 | AACATTATTTTGTGTACACATTCGGTTATATTATAT [CACACA_site5628] | 11.8 ± 1
15 | TTTTTTTTTTTTTAAACATGCATAATAAATATAATA [TGCATGCA_site265] | 9.81 ± 0.35
16 | AACAAATACGGACACACACACACACTAGAAAAAAAA [CACACA_site4442] | 11.4 ± 0.86
17 | CGCAACGTGAAAATACGTACACATACATTTTTATAT [XGTACX_site330] | 11.7 ± 0.85
18 | TAAATAAATATATGTACACACACAAATATATACATA [CACACA_site8577] | 11.4 ± 0.73
19 | ATTCATTTTTTGGGGGGTACACCCTTTTAAACATTT [XGTACX_site4797] | 11.8 ± 1.3
20 | TTTCACACTATTTCATGTACACATAAAATTATATAT [XGTACX_site8692] | 11.4 ± 0.94
21 | ATATAGTAAATTGGTAGTACATAAAATGATTTTATG [XGTACX_site4143] | 11.6 ± 0.95
22 | AAAGAAAAAAAAAAAAGTACATAAATATAAAAAGAA [XGTACX_site6753] | 11.5 ± 0.89
23 | ATGTGATATAAGTACACACACATATGTATTTATAAC [CACACA_site6942] | 11.5 ± 0.8
24 | AAAACAAATGAGTACACACACATAAAAATTGAAAAT [CACACA_site199] | 11.5 ± 0.9
